For 29 compounds, Potency and outcome results are on record in PubChem BioAssay (NCATS).

Assay [1] is described as follows: P-glycoprotein substrates identified in KB-3-1 adenocarcinoma cell line, qHTS therapeutic library screen (AID 1346986). Note: nearly all actives have a fitted effect of over 60% in size.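 Note: potency is for cytotoxicity meaning loss of cell viability.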 The method, boiled down: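 Viability by CellTiter-Glo after 72 h compound exposure at 37 degree C, 5% CO2. Cytotoxic call: curve class -1.1 to -2.4, maximum response >50%, AC50 < 10 uM, compared across KB-3-1 and P-gp-overexpressing KB-8-5-11.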

Assay [2] in a line: P-glycoprotein substrates identified in KB-8-5-11 adenocarcinoma cell line, qHTS therapeutic library screen (AID 1346987). Note: nearly all actives have a fitted effect of over 65% in size. The method, boiled down:
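Human cervical adenocarcinoma KB-8-5-11 cells, selected in colchicine to over-express P-gp and assayed without it, were exposed for 72 h to titrated compounds. An ATP-based luminescent viability signal gave AC50.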

Inconclusive results are not listed. Entries that show only a call come without a potency. Calls of active or inactive are those of the source. Calls come from the whole dose curve; as a rule, active = well fitted curve in the direction sought with a large enough effect; inconclusive = small, poorly fitted or top-dose-only effect, or another doubt; inactive = no such curve, though single readings can be large; an effect the other way counts as inactive or inconclusive.
Potency is the fitted concentration of half-maximal effect.

With `COC1CC(O[C@H]2CC[C@]3(C)C4CC[C@@]5(C)C(=O)[C@]4(CC[C@@H]3C2)CC[C@@H]5C2=CC(=O)OC2)OC(C)C1OC1OC(COC2OC(CO)C(O)C(O)C2O)C(O)C(O)C1O` (some centres undefined), the Potency in assay [1] is 3.48 µM (active); in assay [2], 2.19 µM (active).
On to `NC(=O)c1nc(Nc2ccccc2)sc1NC(=O)C1CCCCC1`, for which the Potency entry in assay [1] is “inactive”.
On to `C=C1C(=O)O[C@@H]2/C=C(\CO)CC/C=C(/C=O)C[C@H](O)[C@@H]12`, for which the Potency result in assay [1] is “inactive”.
Take `Cn1cc(C2=C(c3coc4ccccc34)C(=O)NC2=O)c2cc(Br)ccc21`: in assay [1], the Potency entry is “inactive”.
Consider `C=C1CCC2[C@](C)(CCC[C@@]2(C)C=O)[C@H]1CC/C(C)=C/CO` (some centres undefined), for which the Potency result in assay [1] and in assay [2] was “inactive” in each case.
Consider `N#Cc1ccc2ncnc(NCCc3ccccc3)c2c1`, for which the Potency in assay [1] is 16.4 µM (active).
With `C=C(C)C1CCC2(C(=O)O)CCC3(C)C(CCC4C5(C)C(C=O)C(O)C(C)(C)C5CCC43C)C12` (centres undefined), the Potency entry in assay [1] and in assay [2] was “inactive” in each case.
Consider `Cc1cc2c(F)c(Oc3ncnn4cc(OCC(C)OC(=O)C(C)N)c(C)c34)ccc2[nH]1` (centres undefined), for which, in assay [1], the Potency was 16.4 µM (active).
`C=C1C(=O)O[C@@H]2C[C@H](C)[C@@H]3CC(=O)[C@H](O)[C@@]3(C)C[C@H]12`: the Potency result in assay [1] was “inactive”.
In the case of `CCN(Cc1ccccc1)C(=O)Cn1c(=O)n(C)c2cnc(-c3ccccc3)nc21`, the Potency entry in assay [1] is “inactive”.
As to `CC(=O)O[C@@H]1CC2C(/C=C(\C)C(=O)[C@@]3(O)C[C@@H](C)[C@H](OC(=O)c4ccccc4)C3/C=C/1C)C2(C)C` (some centres undefined), the Potency entry in assay [1] is “inactive”.
Take `COc1cc2c(cc1O)C1(Cc3ccc4c(c3C1O)OCO4)[N+](C)([O-])CC2` (centres undefined): the Potency result in assay [1] and in assay [2] was “inactive” each time.
Regarding `CC(C)(F)CC(NC(c1ccc(-c2ccc(S(C)(=O)=O)cc2)cc1)C(F)(F)F)C(=O)NC1(C#N)CC1` (centres undefined), in assay [1], the Potency result is “inactive”.
`C=C1CC[C@@H]2[C@](C)(CO)[C@H](O)CC[C@@]2(C)[C@@H]1C/C=C1/C(=O)OCC1OC(=O)/C(=C/CO)C(O)C[C@@H]1C(=C)CC[C@@H]2[C@](C)(CO)[C@H](O)CC[C@]21C` (some centres undefined): the Potency result in assay [1] and in assay [2] was “inactive” in each case.
With `COC1C(OC(=O)/C=C/C=C/C=C/C=C/C(=O)O)CCC2(CO2)C1C1(C)OC1CC=C(C)C` (centres undefined), in assay [1], the Potency entry is “inactive”.
Consider `COc1c(C)cc(NC(=O)c2nn(Cc3ccc(F)cc3)c3c2CN(C(=O)c2ccc[nH]2)C[C@]3(C)C(N)=O)cc1C`, for which, in assay [1], the outcome is “inactive [at 9.29 µM]”.
For the compound `C=C1C(=O)O[C@@H]2C[C@@]3(C)C[C@@H](O)C[C@H](C)C3=C[C@H]12`, the Potency entry in assay [1] was “inactive”.
On to `C=C1C(=O)O[C@@H]2[C@H]1CC[C@H](C)[C@]1(CCC(=O)O1)C2(C)O` (some centres undefined), for which, in assay [1], the Potency result was “inactive”.
Same read-out and setting: the value for `COc1ccc(-c2c(C)nn3c(NCCN4CCOCC4)cc(C)nc23)cc1OC` was “inactive”.
For the compound `CCC/C=C/C(=O)O[C@H]1CC(C)(C)CC2[C@@]13[C@H](O)C[C@]1(C)[C@@]2(CCC2[C@@]4(C)CC[C@H](O[C@@H]5O[C@H](C(=O)O)[C@@H](O)[C@H](O[C@@H]6O[C@H](CO)[C@H](O)[C@H](O)[C@H]6O[C@@H]6O[C@@H](C)[C@H](O)[C@@H](O)[C@H]6O[C@@H]6OC[C@](O)(CO)[C@H]6O)[C@H]5O[C@@H]5O[C@H](CO)[C@H](O)[C@H](O)[C@H]5O)C(C)(C)C4CC[C@]21C)O[C@H]3O` (some centres undefined), the outcome in assay [1] and in assay [2] was “inactive [at 9.29 µM]” in each case.
On to `Fc1ccc(-c2nc(-c3ccccc3F)[nH]c2-c2ccncc2)cc1`, for which the Potency result in assay [1] and in assay [2] was “inactive” in each case.
As to `CC1(C)CN(C(=O)c2ccc(-c3cccc4nc(NC(=O)C5CC5)nn34)cc2)C1`, the Potency entry in assay [1] is “inactive”.
Regarding `C=C[C@]1(C)C[C@H](O)[C@H]2C(=C)C(=O)O[C@@H]2[C@H]1C(=C)CO`, the Potency entry in assay [1] was “inactive”.
For the compound `CC1(C)CC[C@]2(C(=O)O[C@@H]3O[C@H](CO)[C@@H](O)[C@H](O)[C@H]3O)CC[C@]3(C)C(=CCC4[C@@]5(C)CC[C@H](O[C@@H]6O[C@H](C(=O)O)[C@H](O)[C@H](O)[C@H]6O)C(C)(C)C5CC[C@]43C)[C@@H]2C1` (some centres undefined), the Potency entry in assay [1] and in assay [2] was “inactive” each time.
With `CC1OC2OC(=O)C3(C)CC4C5(CO5)C5=CC(=O)OC(C)(C)C5=CC(=O)C4(C)C(C1=O)C23` (centres undefined), the Potency result in assay [1] and in assay [2] was “inactive” throughout.
As to `Cc1nc(NC(=O)N2CCC[C@H]2C(N)=O)sc1-c1ccnc(C(C)(C)C(F)(F)F)c1`, in assay [1], the Potency is 11.6 µM (active).
As for `CO[C@@H]1[C@H](O)CCC2(CO2)[C@H]1[C@@]1(C)O[C@@H]1CC=C(C)C` (some centres undefined), in assay [1], the Potency result is “inactive”.
As for `Cc1cn2cc(C(=O)N(C)CCO)cc(NC3CCOc4cccc(C)c43)c2n1` (centres undefined), the Potency result in assay [1] and in assay [2] was “inactive” throughout.
Take `CN1CCc2cc3c(cc2C(=O)Cc2cc4c(cc2C1)OCO4)OCO3`: the Potency result in assay [1] was “inactive”.
